Measurements reported in ChEMBL document CHEMBL1961873, “Compounds: GSK PKIS; Assays: Nanosyn kinase panel” (2012).

What was measured:
[1] = target: T1, Tyrosine-protein kinase ITK/TSK (Homo sapiens) (UniProt Q08881); conditions: at 1 µM;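 also: values are mean percent inhibition of ITK from the GSK PKIS screen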
T1 sequence (whole entry): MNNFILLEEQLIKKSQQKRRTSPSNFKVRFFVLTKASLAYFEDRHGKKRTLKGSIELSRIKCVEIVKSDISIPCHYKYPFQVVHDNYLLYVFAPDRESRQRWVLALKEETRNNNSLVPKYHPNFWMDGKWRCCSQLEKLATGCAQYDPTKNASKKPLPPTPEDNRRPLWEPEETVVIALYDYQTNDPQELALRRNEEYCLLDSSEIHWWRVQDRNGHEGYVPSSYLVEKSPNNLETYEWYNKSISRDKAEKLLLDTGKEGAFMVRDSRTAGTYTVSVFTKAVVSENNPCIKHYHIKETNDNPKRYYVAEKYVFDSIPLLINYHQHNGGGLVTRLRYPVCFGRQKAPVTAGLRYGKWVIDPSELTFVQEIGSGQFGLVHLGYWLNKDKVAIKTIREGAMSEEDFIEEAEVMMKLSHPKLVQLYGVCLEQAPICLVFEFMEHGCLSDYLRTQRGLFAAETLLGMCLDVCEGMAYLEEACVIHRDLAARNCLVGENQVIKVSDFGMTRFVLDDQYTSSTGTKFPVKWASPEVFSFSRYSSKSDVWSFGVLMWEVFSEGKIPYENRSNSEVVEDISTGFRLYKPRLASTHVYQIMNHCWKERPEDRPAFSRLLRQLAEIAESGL

[2] = target: Tyrosine-protein kinase JAK1 (Homo sapiens) (UniProt P23458); conditions: at 0.1 µM
Tyrosine-protein kinase JAK1 (Homo sapiens), sequence (P23458 whole entry): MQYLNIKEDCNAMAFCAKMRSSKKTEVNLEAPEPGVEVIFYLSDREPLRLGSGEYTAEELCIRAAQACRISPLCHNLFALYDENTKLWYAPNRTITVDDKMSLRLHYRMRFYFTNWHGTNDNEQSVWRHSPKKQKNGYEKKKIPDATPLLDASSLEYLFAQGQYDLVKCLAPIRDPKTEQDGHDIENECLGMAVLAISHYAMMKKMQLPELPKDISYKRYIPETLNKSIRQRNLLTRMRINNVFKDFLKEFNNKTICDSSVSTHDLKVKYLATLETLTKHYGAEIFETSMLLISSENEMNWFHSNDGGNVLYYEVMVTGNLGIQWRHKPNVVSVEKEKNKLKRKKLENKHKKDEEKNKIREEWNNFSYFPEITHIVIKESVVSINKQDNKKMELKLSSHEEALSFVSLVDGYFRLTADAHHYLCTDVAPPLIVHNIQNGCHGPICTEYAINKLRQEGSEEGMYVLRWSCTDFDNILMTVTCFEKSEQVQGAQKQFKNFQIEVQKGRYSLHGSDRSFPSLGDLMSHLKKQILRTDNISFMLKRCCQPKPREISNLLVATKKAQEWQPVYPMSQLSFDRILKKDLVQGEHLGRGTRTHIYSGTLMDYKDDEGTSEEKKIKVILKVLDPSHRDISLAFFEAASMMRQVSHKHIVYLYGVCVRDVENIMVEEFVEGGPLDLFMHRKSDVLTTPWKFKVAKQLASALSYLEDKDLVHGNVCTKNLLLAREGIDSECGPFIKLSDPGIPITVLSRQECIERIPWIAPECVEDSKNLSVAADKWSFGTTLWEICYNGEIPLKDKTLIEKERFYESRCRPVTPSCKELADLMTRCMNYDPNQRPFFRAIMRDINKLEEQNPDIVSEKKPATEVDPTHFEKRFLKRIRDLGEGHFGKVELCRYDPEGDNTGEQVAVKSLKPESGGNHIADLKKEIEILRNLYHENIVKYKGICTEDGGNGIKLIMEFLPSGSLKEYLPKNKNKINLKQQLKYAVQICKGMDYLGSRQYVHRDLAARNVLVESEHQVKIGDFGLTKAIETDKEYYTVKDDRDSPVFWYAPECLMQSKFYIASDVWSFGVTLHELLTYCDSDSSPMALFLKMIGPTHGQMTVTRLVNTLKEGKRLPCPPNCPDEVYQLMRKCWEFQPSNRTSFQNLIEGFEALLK

[3] = target: Tyrosine-protein kinase JAK1 (Homo sapiens) (UniProt P23458); conditions: at 1 µM
[4] = target: Tyrosine-protein kinase JAK2 (Homo sapiens) (UniProt O60674); conditions: at 0.1 µM
Tyrosine-protein kinase JAK2 (Homo sapiens), sequence (O60674 whole entry): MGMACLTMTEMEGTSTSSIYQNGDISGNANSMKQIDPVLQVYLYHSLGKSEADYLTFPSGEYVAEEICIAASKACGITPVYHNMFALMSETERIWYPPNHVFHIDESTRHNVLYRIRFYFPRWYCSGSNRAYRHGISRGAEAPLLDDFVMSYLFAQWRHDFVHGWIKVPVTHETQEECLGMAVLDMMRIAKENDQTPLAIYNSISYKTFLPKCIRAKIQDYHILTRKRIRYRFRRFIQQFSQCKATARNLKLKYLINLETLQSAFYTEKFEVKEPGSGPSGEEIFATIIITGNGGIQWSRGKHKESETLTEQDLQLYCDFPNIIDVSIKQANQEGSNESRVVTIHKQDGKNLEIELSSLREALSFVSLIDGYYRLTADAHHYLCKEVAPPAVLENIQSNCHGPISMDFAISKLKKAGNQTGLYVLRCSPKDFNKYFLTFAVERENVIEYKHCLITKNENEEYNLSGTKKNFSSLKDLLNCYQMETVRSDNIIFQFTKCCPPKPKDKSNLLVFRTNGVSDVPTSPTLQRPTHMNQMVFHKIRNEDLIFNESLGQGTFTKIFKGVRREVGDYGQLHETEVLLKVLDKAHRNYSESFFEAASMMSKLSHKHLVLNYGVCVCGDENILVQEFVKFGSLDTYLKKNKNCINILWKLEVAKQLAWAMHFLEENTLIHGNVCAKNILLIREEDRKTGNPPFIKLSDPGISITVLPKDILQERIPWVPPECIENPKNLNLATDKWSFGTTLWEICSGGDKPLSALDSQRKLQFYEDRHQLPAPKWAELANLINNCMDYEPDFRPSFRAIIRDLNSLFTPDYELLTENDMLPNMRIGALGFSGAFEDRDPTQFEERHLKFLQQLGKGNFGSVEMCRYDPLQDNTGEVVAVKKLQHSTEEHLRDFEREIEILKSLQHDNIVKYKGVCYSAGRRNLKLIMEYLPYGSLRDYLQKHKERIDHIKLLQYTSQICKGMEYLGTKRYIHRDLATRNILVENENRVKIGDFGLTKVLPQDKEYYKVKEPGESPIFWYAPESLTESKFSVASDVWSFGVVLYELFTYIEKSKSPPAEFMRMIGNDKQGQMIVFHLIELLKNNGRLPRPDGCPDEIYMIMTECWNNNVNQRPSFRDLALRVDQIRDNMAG

[5] = target: Tyrosine-protein kinase JAK2 (Homo sapiens) (UniProt O60674); conditions: at 1 µM
[6] = target: T2, Tyrosine-protein kinase JAK3 (Homo sapiens) (UniProt P52333); conditions: at 0.1 µM
T2 sequence (whole entry): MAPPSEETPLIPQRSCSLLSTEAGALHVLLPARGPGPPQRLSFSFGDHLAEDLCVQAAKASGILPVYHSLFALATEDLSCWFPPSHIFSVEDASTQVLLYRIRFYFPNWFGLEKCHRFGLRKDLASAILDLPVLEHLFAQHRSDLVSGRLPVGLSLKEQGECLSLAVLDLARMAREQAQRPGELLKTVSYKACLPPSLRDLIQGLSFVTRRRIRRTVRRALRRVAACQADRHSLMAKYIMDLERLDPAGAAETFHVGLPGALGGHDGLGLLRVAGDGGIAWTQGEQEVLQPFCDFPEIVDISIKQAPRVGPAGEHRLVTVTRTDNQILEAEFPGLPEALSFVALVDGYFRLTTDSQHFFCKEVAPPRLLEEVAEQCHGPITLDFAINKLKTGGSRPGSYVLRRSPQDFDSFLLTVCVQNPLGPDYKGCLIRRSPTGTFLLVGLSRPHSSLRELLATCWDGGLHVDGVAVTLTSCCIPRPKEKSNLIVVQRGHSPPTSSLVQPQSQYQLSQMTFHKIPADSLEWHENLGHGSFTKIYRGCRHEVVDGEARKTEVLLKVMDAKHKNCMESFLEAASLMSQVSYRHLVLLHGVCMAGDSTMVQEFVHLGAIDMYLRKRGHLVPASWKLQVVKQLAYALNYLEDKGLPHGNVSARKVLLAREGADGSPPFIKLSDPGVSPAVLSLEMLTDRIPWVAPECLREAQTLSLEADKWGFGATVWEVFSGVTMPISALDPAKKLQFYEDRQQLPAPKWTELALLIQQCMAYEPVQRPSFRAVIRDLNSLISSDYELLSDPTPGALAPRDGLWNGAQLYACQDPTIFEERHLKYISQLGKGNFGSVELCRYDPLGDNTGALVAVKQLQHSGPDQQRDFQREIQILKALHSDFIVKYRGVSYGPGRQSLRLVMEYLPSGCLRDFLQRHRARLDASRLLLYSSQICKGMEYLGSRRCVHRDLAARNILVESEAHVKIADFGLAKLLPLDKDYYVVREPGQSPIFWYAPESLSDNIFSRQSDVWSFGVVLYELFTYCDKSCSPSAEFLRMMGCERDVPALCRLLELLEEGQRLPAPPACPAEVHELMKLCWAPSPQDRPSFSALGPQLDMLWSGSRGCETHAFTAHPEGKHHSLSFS

[7] = target: T2, Tyrosine-protein kinase JAK3 (Homo sapiens); conditions: at 1 µM
[8] = target: Vascular endothelial growth factor receptor 2 (Homo sapiens) (UniProt P35968); conditions: at 0.1 µM
[9] = target: Vascular endothelial growth factor receptor 2 (Homo sapiens) (UniProt P35968); conditions: at 1 µM
[10] = target: Mast/stem cell growth factor receptor Kit (Homo sapiens) (UniProt P10721); conditions: at 0.1 µM
Mast/stem cell growth factor receptor Kit (Homo sapiens), sequence (P10721 whole entry): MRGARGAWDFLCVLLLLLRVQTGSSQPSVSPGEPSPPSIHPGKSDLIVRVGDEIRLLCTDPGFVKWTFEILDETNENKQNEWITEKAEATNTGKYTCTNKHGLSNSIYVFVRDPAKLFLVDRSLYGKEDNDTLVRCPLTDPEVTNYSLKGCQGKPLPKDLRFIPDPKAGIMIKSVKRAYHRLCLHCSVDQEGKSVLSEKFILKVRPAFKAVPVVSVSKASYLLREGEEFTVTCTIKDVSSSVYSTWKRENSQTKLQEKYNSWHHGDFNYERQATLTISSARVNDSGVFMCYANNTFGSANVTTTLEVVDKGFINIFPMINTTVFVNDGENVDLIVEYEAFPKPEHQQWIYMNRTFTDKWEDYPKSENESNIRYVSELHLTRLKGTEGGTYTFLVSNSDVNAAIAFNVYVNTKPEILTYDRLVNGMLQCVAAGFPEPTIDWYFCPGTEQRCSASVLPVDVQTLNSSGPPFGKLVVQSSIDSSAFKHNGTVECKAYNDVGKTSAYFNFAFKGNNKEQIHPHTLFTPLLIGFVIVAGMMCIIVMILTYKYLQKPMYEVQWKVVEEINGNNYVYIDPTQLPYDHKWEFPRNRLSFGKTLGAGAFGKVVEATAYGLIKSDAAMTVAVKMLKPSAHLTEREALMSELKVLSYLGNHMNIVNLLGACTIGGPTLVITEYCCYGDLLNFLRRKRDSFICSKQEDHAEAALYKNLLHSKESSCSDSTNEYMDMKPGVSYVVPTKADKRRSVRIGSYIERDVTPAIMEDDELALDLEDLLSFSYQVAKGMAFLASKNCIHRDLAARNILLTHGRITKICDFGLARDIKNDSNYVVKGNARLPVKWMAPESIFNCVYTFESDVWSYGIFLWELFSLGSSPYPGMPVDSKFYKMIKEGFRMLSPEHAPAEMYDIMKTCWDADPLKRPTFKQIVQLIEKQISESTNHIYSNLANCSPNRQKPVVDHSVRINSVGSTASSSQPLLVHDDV

[11] = target: Mast/stem cell growth factor receptor Kit (Homo sapiens) (UniProt P10721); conditions: at 1 µM
[12] = tested on: Mast/stem cell growth factor receptor Kit (Homo sapiens), P10721 [D816V]; conditions: at 0.1 µM
Mast/stem cell growth factor receptor Kit (Homo sapiens), P10721 [D816V], sequence (P10721 whole entry D816V): as the sequence (P10721 whole entry) above, with D816V counted along it

[13] = tested on: Mast/stem cell growth factor receptor Kit (Homo sapiens), P10721 [D816V]; conditions: at 1 µM
[14] = tested on: Mast/stem cell growth factor receptor Kit (Homo sapiens), P10721 [T670I]; conditions: at 0.1 µM
Mast/stem cell growth factor receptor Kit (Homo sapiens), P10721 [T670I], sequence (P10721 whole entry T670I): as the sequence (P10721 whole entry) above, with T670I counted along it

[15] = tested on: Mast/stem cell growth factor receptor Kit (Homo sapiens), P10721 [T670I]; conditions: at 1 µM
[16] = tested on: Mast/stem cell growth factor receptor Kit (Homo sapiens), P10721 [V560G]; conditions: at 0.1 µM
Mast/stem cell growth factor receptor Kit (Homo sapiens), P10721 [V560G], sequence (P10721 whole entry V560G): as the sequence (P10721 whole entry) above, with V560G counted along it

[17] = tested on: Mast/stem cell growth factor receptor Kit (Homo sapiens), P10721 [V560G]; conditions: at 1 µM
[18] = target: Tyrosine-protein kinase Lck (Homo sapiens) (UniProt P06239); conditions: at 0.1 µM
Tyrosine-protein kinase Lck (Homo sapiens), sequence (P06239 2-509 limits assumed): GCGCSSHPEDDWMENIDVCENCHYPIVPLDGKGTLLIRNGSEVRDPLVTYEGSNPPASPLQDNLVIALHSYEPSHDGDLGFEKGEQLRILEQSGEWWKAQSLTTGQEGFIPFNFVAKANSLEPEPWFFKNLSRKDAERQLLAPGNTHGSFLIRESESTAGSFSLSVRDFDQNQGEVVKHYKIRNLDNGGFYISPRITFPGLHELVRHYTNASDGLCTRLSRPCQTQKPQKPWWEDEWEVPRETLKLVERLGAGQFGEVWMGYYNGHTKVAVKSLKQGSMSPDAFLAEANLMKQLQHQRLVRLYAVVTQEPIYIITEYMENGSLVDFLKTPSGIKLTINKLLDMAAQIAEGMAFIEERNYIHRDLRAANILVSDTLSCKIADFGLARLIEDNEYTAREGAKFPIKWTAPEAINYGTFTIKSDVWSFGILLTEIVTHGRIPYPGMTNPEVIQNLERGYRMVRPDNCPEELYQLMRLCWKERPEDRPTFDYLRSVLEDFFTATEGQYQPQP

[19] = target: Tyrosine-protein kinase Lck (Homo sapiens) (UniProt P06239); conditions: at 1 µM
[20] = target: Leukocyte tyrosine kinase receptor (Homo sapiens) (UniProt P29376); conditions: at 0.1 µM
Leukocyte tyrosine kinase receptor (Homo sapiens), sequence (P29376 whole entry): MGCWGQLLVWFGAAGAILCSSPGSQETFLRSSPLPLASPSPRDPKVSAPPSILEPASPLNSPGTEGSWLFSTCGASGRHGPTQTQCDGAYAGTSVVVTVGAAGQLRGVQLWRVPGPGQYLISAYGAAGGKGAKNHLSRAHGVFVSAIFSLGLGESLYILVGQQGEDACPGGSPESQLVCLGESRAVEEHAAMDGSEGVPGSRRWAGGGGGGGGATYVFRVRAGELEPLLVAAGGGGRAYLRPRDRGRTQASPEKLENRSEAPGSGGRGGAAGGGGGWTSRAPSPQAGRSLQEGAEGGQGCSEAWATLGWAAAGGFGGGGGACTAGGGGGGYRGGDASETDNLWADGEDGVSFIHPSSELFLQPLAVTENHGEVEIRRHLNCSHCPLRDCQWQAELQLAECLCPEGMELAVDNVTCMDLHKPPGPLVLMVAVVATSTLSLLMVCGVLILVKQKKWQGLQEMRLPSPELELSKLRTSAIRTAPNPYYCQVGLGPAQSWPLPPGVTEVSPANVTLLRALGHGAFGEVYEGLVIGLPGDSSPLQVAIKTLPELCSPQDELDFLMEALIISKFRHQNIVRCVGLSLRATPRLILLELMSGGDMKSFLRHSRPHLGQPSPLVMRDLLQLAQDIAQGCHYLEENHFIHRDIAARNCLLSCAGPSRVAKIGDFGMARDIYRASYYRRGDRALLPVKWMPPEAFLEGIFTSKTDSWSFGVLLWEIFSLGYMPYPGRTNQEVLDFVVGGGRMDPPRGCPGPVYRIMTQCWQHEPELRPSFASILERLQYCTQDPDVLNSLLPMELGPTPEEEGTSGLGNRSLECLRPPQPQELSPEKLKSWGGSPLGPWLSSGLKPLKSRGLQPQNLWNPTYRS

| SMILES | inhibition [1] [%] | inhibition [2] [%] | inhibition [3] [%] | inhibition [4] [%] | inhibition [5] [%] | inhibition [6] [%] | inhibition [7] [%] | inhibition [8] [%] | inhibition [9] [%] | inhibition [10] [%] | inhibition [11] [%] | inhibition [12] [%] | inhibition [13] [%] | inhibition [14] [%] | inhibition [15] [%] | inhibition [16] [%] | inhibition [17] [%] | inhibition [18] [%] | inhibition [19] [%] | inhibition [20] [%] |
| --- | --- | --- | --- | --- | --- | --- | --- | --- | --- | --- | --- | --- | --- | --- | --- | --- | --- | --- | --- | --- |
| Cc1cccc(Nc2ncc(-c3ccccc3)o2)c1 | 3.08 | 2.19 | 0.42 | 2 | 2.63 | -0.81 | -0.44 | 4.96 | 21.3 | 38.5 | 89 | 1.52 | -0.48 | 4.58 | 48 | 6.79 | 53 | 3.23 | 5.7 | 3.02 |
| Cc1cccc2c1NC(=O)/C2=N\Nc1ccc(S(N)(=O)=O)cc1 | 2.45 | 3.68 | 0.61 | 2.04 | 4 | 0 | 4.14 | 1.56 | 1.84 | 8.83 | 34.3 | 1.59 | -1.26 | 6.87 | 7.06 | 2.17 | 6.53 | 1.96 | 2.95 | 2.01 |
| COc1cc2c(cc1Nc1nc(Nc3ccsc3C(N)=O)c3cc[nH]c3n1)N(C(=O)CN(C)C)CCC2(C)C | 3.88 | 4.13 | 2.78 | 0.97 | 0.03 | 0.41 | 1.42 | 8.34 | 14.1 | 18.8 | 67.6 | 3.34 | 7.2 | 5.12 | 16.2 | 5.02 | 17.8 | 0.99 | 4.76 | 95.3 |
| NS(=O)(=O)c1ccc(Nc2ncc(-c3ccccc3)o2)cc1 | 2.34 | 3.09 | 5.63 | 0.87 | 3.74 | -0.66 | 3.55 | 6.16 | 23.6 | 38.7 | 88.6 | 0.49 | 2.25 | 14.9 | 58.7 | 9.24 | 52.5 | 1.77 | 6.21 | 4.12 |
| c1ccc(-c2nc3n(c2-c2ccc4c(c2)OCO4)CCC3)nc1 | 0.24 | -2.35 | 4.78 | 1.27 | -1.02 | -0.19 | -0.04 | 3.58 | 11.7 | 1.86 | 1.73 | 2.63 | 0.34 | 2.34 | 2.64 | -1.47 | -1.27 | 0.66 | 3.01 | 0.09 |
| Fc1ccc(-c2nn3ccccc3c2-c2ccncc2)cc1 | 1.56 | 0.87 | -0.62 | 0.36 | 1.23 | -0.48 | 0.18 | 3.84 | 9.61 | 1.23 | 12.1 | -1.36 | -0.05 | -0.12 | 1.47 | -1.06 | 1.71 | 1.24 | 5.7 | 1.27 |
| COc1ccc2c(-c3ccnc(Nc4cccc(OC(F)(F)F)c4)n3)cnn2n1 | 2.38 | 4.66 | 13 | 1.65 | 10.9 | -0.93 | 2.75 | 6.22 | 14.8 | 10.7 | 45.9 | 7.04 | 6.99 | 2.93 | 11.2 | -0.57 | 5.63 | 1.54 | 5.72 | 3.12 |
| COc1ccc(-c2oc3ncnc(N)c3c2-c2ccc(NC(=O)Nc3cc(C(F)(F)F)ccc3F)cc2)cc1 | 40.8 | 14.6 | 43.3 | 2.04 | 14.4 | 1.04 | 3.12 | 75.4 | 73.7 | 37.9 | 96 | 2.85 | 5.19 | 11.8 | 88.3 | 25.5 | 78.6 | 21.1 | 83.9 | 4.21 |
| COC(=O)c1sc(-n2cnc3cc(OC)c(OC)cc32)cc1OCc1ccccc1C(F)(F)F | 1.09 | 3.38 | -0.23 | 0.91 | 5.28 | 0.11 | 10.7 | 15.2 | 49.6 | 2.41 | 11.8 | 2.28 | 2.88 | 4.55 | 7.23 | -0.04 | 2.01 | 4.87 | 32.2 | 5.2 |
| [O-][S+]1CCN(Cc2ccc(-c3ccc4ncnc(Nc5ccc(OCc6cccc(F)c6)c(Cl)c5)c4c3)o2)CC1 | 2.41 | 6.24 | 9.08 | 1.51 | 1.04 | -1.66 | -0.12 | 5.24 | 7.82 | 4.47 | 10.1 | 6.9 | 3.81 | 2.75 | 5.16 | -2.67 | -0.28 | 2.85 | 8.2 | 7.04 |
| COc1ccc(-c2cc(-c3c[nH]nc3-c3ccccn3)ccn2)cc1 | 2.05 | 4.74 | 7.4 | 1.59 | 4.19 | -1.18 | -0.62 | 12.7 | 48 | 5.05 | 9.66 | 4.3 | 11.7 | 4.24 | 4.17 | -1.03 | 2.87 | 2.68 | 5.16 | 5.4 |
| COc1cccc(-c2c[nH]c3c(N/N=C/c4ccncc4)ncnc23)c1 | 3.59 | 4.4 | 15.3 | 1.76 | 15.1 | 0.32 | 24.9 | 17.6 | 61 | 45.5 | 88 | 8.75 | 38.7 | 7.21 | 51.1 | 4.19 | 19.6 | 35.1 | 82 | 3.15 |
| CN1CCC(n2cnc(-c3ccc(F)cc3)c2-c2ccnc(Nc3ccccc3)n2)CC1 | 1.68 | 1.51 | 8.4 | 0.27 | 0.26 | -0.54 | 1.46 | 4.35 | 12.4 | 2.33 | 6 | 1.84 | 2.39 | 3.38 | 1.42 | -1.35 | 4.06 | 4.17 | 20.5 | 2.75 |
| COc1cc(/C=N/Nc2ncnc3[nH]ncc23)ccc1O | 7.65 | 8.12 | 9.29 | 1.72 | 4.07 | -1.64 | 2.59 | 10.3 | 45.6 | 11.4 | 49.4 | 8.85 | 12.9 | 0.9 | 7.67 | 1.4 | 6.17 | 12.5 | 54.7 | 4.08 |
